The record followed here is PubChem BioAssay.

The structures appear in SMILES notation. Calls of active or inactive are those of the source.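 The calls were made as follows, unless noted: active = fluorescence slope higher than the sample average by over 3 SD (cut at about -0.22 in these data, passing the limit was not always enough); inactive = the rest.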

Tested on in the first test: not listed separately
In words: endothelial E-selectin expression blockers – imaging, HUVEC, immunofluorescence, MLSMR starter and 10KST1 sets, primary screen (AID 487;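 active = visually confirmed hit in the image check and inhibition above 20%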;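 as to inhibition: signal is fraction of cell area covered by stained E-selectin grains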;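 as to nuclei count: 100% = median nuclei count of all wells on the same plate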). The note with it: HUVEC TNFalpha-induced E-selectin immunofluorescence imaging, at 2 µM; inhibition: stronger effect = higher value; nuclei count: measured here: cell number, toxicity.
For the compound `CCOC(=O)c1c(C)oc2ccc(O)c(CN3CCCCC3)c12`, the nuclei count was determined as 81.7% and the inhibition is -90.5% (inactive).

Take `ON=C1/C(=N\O)CC2(C/C1=N/O)OCCO2`: the nuclei count was 89.7% and the inhibition is 7.1% (inactive).

As to `CC1CCCCN1CCNC(=O)c1ccc2c(=O)n(CCc3ccccc3)c(=O)[nH]c2c1` (stereo not given), the inhibition is -3.9% (inactive) and the nuclei count worked out at 119%.

With `COc1nc(OC)nc(N2CCC(NC(=O)C(Cc3ccc(C(C)C)cc3)NC(C)=O)CC2)n1` (stereo not given), the nuclei count is 130% and the inhibition was -10.4% (inactive).

Consider `O=C(CN1C(=O)c2cccc3cccc1c23)N1CCN(c2ccccc2)CC1`, for which the inhibition is -27.9% (inactive) and the nuclei count was 101%.

Turning to `CCCc1cc(-c2n[nH]c(C)c2-c2ccc(C(=O)OCC)o2)c(O)cc1O`, the inhibition is -35.2% (inactive) and the nuclei count is 113%.

In the case of `Cc1ccc(-c2cc(C(=O)NCc3ccc4c(c3)OCO4)no2)cc1`, the inhibition was 17% (inactive) and the nuclei count came out at 101%.

On to `CCn1c(SCC(=O)Nc2ccc(C(C)=O)cc2)nc2ccccc21`, for which the nuclei count is 98.3% and the inhibition was -2.2% (inactive).

Turning to `CCCCNC(=O)CN(C1CCCCC1)S(C)(=O)=O`, the inhibition was -22.8% (inactive) and the nuclei count turned out to be 103%.

As to `C[C@H](NC(=O)OC(C)(C)C)C(=O)NCC1CCC(C(=O)O)CC1` (stereo not given in full), the nuclei count was 101% and the inhibition is -23.6% (inactive).

Regarding `c1ccc(-c2cc(-c3nc(-c4ccccn4)no3)c3ccccc3n2)cc1`, the nuclei count is 140% and the inhibition was -171% (inactive).

In the case of `Cc1cccc(N2CCN(C(=O)Cn3ccc4ccccc4c3=O)CC2)c1C`, the nuclei count is 94% and the inhibition is -4.9% (inactive).

Take `Nc1sccc1C(=O)c1ccccc1`: the nuclei count is 129% and the inhibition is -45.7% (inactive).

On to `COc1ccc(C2=NOC(C(=O)NCc3ccc(F)cc3)C2)cc1OC` (stereo not given), for which the inhibition was -172% (inactive) and the nuclei count was 99.1%.

For the compound `c1ccc(-c2cn3c4c(sc3n2)CCCC4)cc1`, the inhibition was -34.8% (inactive) and the nuclei count was 116%.

As to `COc1ccc(-n2c(COc3ccccc3)nnc2SCc2ccc(C#N)cc2)cc1`, the nuclei count came out at 95.8% and the inhibition is -58.1% (inactive).

In the case of `Cc1ccc(Cn2c(C(=O)NCCCN3CCOCC3)cc3sccc32)cc1`, the nuclei count was determined as 118% and the inhibition is -218% (inactive).

Take `Cc1ccc(NC(=O)CS(=O)CC(=O)NCC2CCCO2)cc1` (stereo not given): the nuclei count turned out to be 117% and the inhibition is -38.7% (inactive).

Regarding `CCN(CC)C(=O)CSc1nc2ccccc2c(=O)n1CCC(=O)NCc1ccc(F)cc1`, the nuclei count came out at 112% and the inhibition was -22% (inactive).

Turning to `COc1ccccc1N1CCN(c2nc3ccccc3nc2C(C#N)C(=O)OC(C)C)CC1` (stereo not given), the nuclei count was 191% and the inhibition is -72.9% (inactive).

Take `COc1ccc2cc(C#N)c(NC(C)C)nc2c1`: the nuclei count came to 108% and the inhibition was -23.1% (inactive).

`Cc1nc2ccc(NC(=O)N3CCC(c4ccccc4)C3)cc2nc1C` (stereo not given): the inhibition is 20.7% (inactive) and the nuclei count is 68.5%.

In the case of `COc1cc(=O)[nH]c(SCc2c(F)c(F)c(F)c(F)c2F)n1`, the nuclei count stood at 104% and the inhibition is -11.4% (inactive).

In the case of `CC(=O)Nc1ccc(S(=O)(=O)N(CC(=O)O)Cc2ccccc2)cc1`, the inhibition is -167% (inactive) and the nuclei count came to 130%.

Consider `CCOC(=O)c1nnn(-c2nonc2N)c1CN1CCc2ccccc2C1`, for which the inhibition is -18.4% (inactive) and the nuclei count was 108%.

With `CCOC(=O)N1CCC(NC(=O)c2ccc3c(c2)N(C)CCS3)CC1`, the nuclei count is 126% and the inhibition was -131% (inactive).

For `CCOC(=O)c1c(NCc2ccc3c(c2)OCO3)c2ccccc2[nH]c1=O`, the inhibition was -51.7% (inactive) and the nuclei count was 111%.

For the compound `O=S1(=O)Nc2c(ccc3cccnc23)-c2ccccc21`, the nuclei count amounted to 94.2% and the inhibition is 47.4% (inactive).

With `COc1ccc(CCN2C(=O)C3C4C=CC(C4)C3C2=O)cc1OC` (stereo not given), the nuclei count came to 99.7% and the inhibition is -4.2% (inactive).

Take `CC(=O)NCCn1ccc2ccccc21`: the inhibition is -55.1% (inactive) and the nuclei count came out at 99.6%.

On to `C=CCn1c(=O)[nH]c2cc(C(=O)N3CCN(c4ccc(C(C)=O)cc4)CC3)ccc2c1=O`, for which the nuclei count amounted to 106% and the inhibition is -161% (inactive).

For the compound `O=C(CSc1nc2ccccc2c(=O)n1CCC(=O)N1CCCCC1)NCc1ccccc1`, the nuclei count amounted to 101% and the inhibition is 16.9% (inactive).

Turning to `COC(=O)C(F)(F)Sc1c(C)[nH]c2ccccc12`, the nuclei count was 108% and the inhibition is 41.7% (inactive).

In the case of `COCCN(C(=O)Cn1nnc2ccccc21)C(C(=O)NC1CCCC1)c1cc(OC)ccc1OC` (stereo not given), the inhibition is -246% (inactive) and the nuclei count was found to be 112%.

`COC(=O)C(C)C1Sc2ccccc2NC1=O` (stereo not given): the nuclei count was 131% and the inhibition is -37.7% (inactive).

On to `COc1ccc(CC(NC(C)=O)C(=O)NC2CCN(c3nc(C)cc(C)c3C#N)CC2)c(OC)c1` (stereo not given), for which the nuclei count is 112% and the inhibition is -32.4% (inactive).

As to `Cc1ccc(CS(=O)(=O)CCC(=O)NCC2CCCO2)cc1` (stereo not given), the nuclei count turned out to be 121% and the inhibition was -191% (inactive).

For the compound `COc1ccccc1-c1nc(C#N)c(N2CCN(c3ccccc3)CC2)o1`, the nuclei count was determined as 93.4% and the inhibition is -96.9% (inactive).

With `COc1cccc(OCC(O)CN2CCN(CCO)CC2)c1` (stereo not given), the nuclei count worked out at 102% and the inhibition was -46.4% (inactive).

Take `Cc1ccc(C(=O)OCC(=O)c2ccc(Cl)s2)s1`: the nuclei count came out at 121% and the inhibition is -13.1% (inactive).

A further test deals with Voltage-gated potassium channel subunit beta-2 (Rattus norvegicus) (UniProt P62483). Briefly: inhibitors of rat Kvbeta2 reductase activity – biochemical, NADPH fluorescence, primary screen (AID 622).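 Also: slope of raw intensity against log time taken from 70 to 1610 s.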 The note with it: recombinant KvBeta, 4-cyanobenzaldehyde reduction, at 10 µM, stronger effect = higher value.
Chain of Voltage-gated potassium channel subunit beta-2 (Rattus norvegicus) (P62483 whole entry, looked up): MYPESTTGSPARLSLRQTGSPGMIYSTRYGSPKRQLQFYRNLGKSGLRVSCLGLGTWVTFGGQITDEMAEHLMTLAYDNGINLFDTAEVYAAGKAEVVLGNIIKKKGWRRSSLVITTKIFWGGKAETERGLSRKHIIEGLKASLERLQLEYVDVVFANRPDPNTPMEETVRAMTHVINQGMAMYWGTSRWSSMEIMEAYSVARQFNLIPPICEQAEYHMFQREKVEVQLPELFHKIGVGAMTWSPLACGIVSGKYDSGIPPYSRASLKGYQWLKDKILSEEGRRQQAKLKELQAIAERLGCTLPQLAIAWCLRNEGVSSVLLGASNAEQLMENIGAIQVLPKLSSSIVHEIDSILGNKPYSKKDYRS
For `CCOC(=O)c1c(C)oc2ccc(O)c(CN3CCCCC3)c12`, the fluorescence slope is -0.383 (inactive).

Consider `ON=C1/C(=N\O)CC2(C/C1=N/O)OCCO2`, for which the fluorescence slope was -0.532 (inactive).

For `CC1CCCCN1CCNC(=O)c1ccc2c(=O)n(CCc3ccccc3)c(=O)[nH]c2c1` (stereo not given), the fluorescence slope is -0.279 (inactive).

Turning to `COc1nc(OC)nc(N2CCC(NC(=O)C(Cc3ccc(C(C)C)cc3)NC(C)=O)CC2)n1` (stereo not given), the fluorescence slope was -0.486 (inactive).

`O=C(CN1C(=O)c2cccc3cccc1c23)N1CCN(c2ccccc2)CC1`: the fluorescence slope was -0.127 (inactive).

As for `CCCc1cc(-c2n[nH]c(C)c2-c2ccc(C(=O)OCC)o2)c(O)cc1O`, the fluorescence slope is -0.571 (inactive).

Consider `Cc1ccc(-c2cc(C(=O)NCc3ccc4c(c3)OCO4)no2)cc1`, for which the fluorescence slope was -0.315 (inactive).

For `CCn1c(SCC(=O)Nc2ccc(C(C)=O)cc2)nc2ccccc21`, the fluorescence slope is -0.453 (inactive).

As to `CCCCNC(=O)CN(C1CCCCC1)S(C)(=O)=O`, the fluorescence slope is -0.551 (inactive).

For `C[C@H](NC(=O)OC(C)(C)C)C(=O)NCC1CCC(C(=O)O)CC1` (stereo not given in full), the fluorescence slope is -0.536 (inactive).

As for `c1ccc(-c2cc(-c3nc(-c4ccccn4)no3)c3ccccc3n2)cc1`, the fluorescence slope was -0.265 (inactive).

Take `Cc1cccc(N2CCN(C(=O)Cn3ccc4ccccc4c3=O)CC2)c1C`: the fluorescence slope is -0.568 (inactive).

Turning to `Nc1sccc1C(=O)c1ccccc1`, the fluorescence slope was -0.563 (inactive).

With `COc1ccc(C2=NOC(C(=O)NCc3ccc(F)cc3)C2)cc1OC` (stereo not given), the fluorescence slope is -0.493 (inactive).

On to `c1ccc(-c2cn3c4c(sc3n2)CCCC4)cc1`, for which the fluorescence slope was -0.493 (inactive).

Turning to `COc1ccc(-n2c(COc3ccccc3)nnc2SCc2ccc(C#N)cc2)cc1`, the fluorescence slope was -0.543 (inactive).

For `Cc1ccc(Cn2c(C(=O)NCCCN3CCOCC3)cc3sccc32)cc1`, the fluorescence slope was -0.486 (inactive).

As to `Cc1ccc(NC(=O)CS(=O)CC(=O)NCC2CCCO2)cc1` (stereo not given), the fluorescence slope is -0.309 (inactive).

As for `CCN(CC)C(=O)CSc1nc2ccccc2c(=O)n1CCC(=O)NCc1ccc(F)cc1`, the fluorescence slope was -0.516 (inactive).

As to `COc1ccccc1N1CCN(c2nc3ccccc3nc2C(C#N)C(=O)OC(C)C)CC1` (stereo not given), the fluorescence slope is -0.523 (inactive).

With `COc1ccc2cc(C#N)c(NC(C)C)nc2c1`, the fluorescence slope is -0.495 (inactive).

Turning to `Cc1nc2ccc(NC(=O)N3CCC(c4ccccc4)C3)cc2nc1C` (stereo not given), the fluorescence slope is -0.0383 (inactive).

For the compound `COc1cc(=O)[nH]c(SCc2c(F)c(F)c(F)c(F)c2F)n1`, the fluorescence slope was -0.436 (inactive).

In the case of `CC(=O)Nc1ccc(S(=O)(=O)N(CC(=O)O)Cc2ccccc2)cc1`, the fluorescence slope was -0.575 (inactive).

With `CCOC(=O)c1nnn(-c2nonc2N)c1CN1CCc2ccccc2C1`, the fluorescence slope is -0.45 (inactive).

Consider `CCOC(=O)N1CCC(NC(=O)c2ccc3c(c2)N(C)CCS3)CC1`, for which the fluorescence slope is -0.0303 (active).

Take `CCOC(=O)c1c(NCc2ccc3c(c2)OCO3)c2ccccc2[nH]c1=O`: the fluorescence slope was -0.252 (inactive).

Turning to `O=S1(=O)Nc2c(ccc3cccnc23)-c2ccccc21`, the fluorescence slope is -0.465 (inactive).

As to `COc1ccc(CCN2C(=O)C3C4C=CC(C4)C3C2=O)cc1OC` (stereo not given), the fluorescence slope was -0.451 (inactive).

On to `CC(=O)NCCn1ccc2ccccc21`, for which the fluorescence slope is -0.518 (inactive).

For `C=CCn1c(=O)[nH]c2cc(C(=O)N3CCN(c4ccc(C(C)=O)cc4)CC3)ccc2c1=O`, the fluorescence slope is -0.464 (inactive).

Turning to `O=C(CSc1nc2ccccc2c(=O)n1CCC(=O)N1CCCCC1)NCc1ccccc1`, the fluorescence slope is -0.507 (inactive).

Consider `COC(=O)C(F)(F)Sc1c(C)[nH]c2ccccc12`, for which the fluorescence slope is -0.444 (inactive).

For `COCCN(C(=O)Cn1nnc2ccccc21)C(C(=O)NC1CCCC1)c1cc(OC)ccc1OC` (stereo not given), the fluorescence slope was -0.491 (inactive).

Turning to `COC(=O)C(C)C1Sc2ccccc2NC1=O` (stereo not given), the fluorescence slope was -0.28 (inactive).

`COc1ccc(CC(NC(C)=O)C(=O)NC2CCN(c3nc(C)cc(C)c3C#N)CC2)c(OC)c1` (stereo not given): the fluorescence slope is -0.341 (inactive).

Regarding `Cc1ccc(CS(=O)(=O)CCC(=O)NCC2CCCO2)cc1` (stereo not given), the fluorescence slope is -0.31 (inactive).

As to `COc1ccccc1-c1nc(C#N)c(N2CCN(c3ccccc3)CC2)o1`, the fluorescence slope was -0.495 (inactive).

Regarding `COc1cccc(OCC(O)CN2CCN(CCO)CC2)c1` (stereo not given), the fluorescence slope is -0.475 (inactive).

In the case of `Cc1ccc(C(=O)OCC(=O)c2ccc(Cl)s2)s1`, the fluorescence slope is -0.454 (inactive).
